Assay results published in PubChem BioAssay (Tox21).
Values joined by “and” are separate entries in the source; they are usually repeats but may differ in a detail not shown here. Equal values may be shown once. Inconclusive results are not listed. Active and inactive are the calls of the source. Unless noted, calls come from the whole dose curve.

system: not listed separately; assay: Nuclear factor erythroid 2-related factor 2/antioxidant responsive element (Nrf2/ARE) small molecule agonists: qHTS cell viability counter screen in human keratinocytes (AID 1919968; active = well fitted cell-killing curve with a large enough effect in the repeat runs; note: nearly all actives have a fitted effect of over 55% in size; note: potency is the fitted concentration of half-maximal effect); details: KeratinoSens HaCaT ARE cells viability, CellTiter-Fluor, 24 h; series mostly up to 92.4 µM; activity change, negative = cytotoxicity: at the top concentration
In short: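 CellTiter-Fluor fluorescence, read 1 h after reagent, gave viability in the same wells as the ARE-luciferase assay. KeratinoSens cells (1,500/well) had 23 h compound exposure at 37 C/5% CO2 following 5 h plating.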
% is set by controls: 0 for no effect and ±100 for the full control effect.

| SMILES | Potency | activity change, negative = cytotoxicity |
| --- | --- | --- |
| ClC(Cl)=C(c1ccc(Cl)cc1)c1ccc(Cl)cc1 | 39.5 µM (active) | – |
| ClCCN1CCOCC1 | – | 6.55% (inactive) |
| C1CCC2CCCCC2C1 (configuration not stated) | – | 1.17% (inactive) |
| CC12CC1(C)C(=O)N(c1cc(Cl)cc(Cl)c1)C2=O (configuration not stated) | inactive | – |
| ClCc1cccnc1 | inactive | – |
| CNC(=O)O/N=C/C(C)(C)S(C)=O (configuration not stated) | inactive | – |
| CN(C)C(=O)Nc1ccc(Cl)cc1 | inactive | – |
| Cc1ccccc1CCl | – | 0.365% (inactive) |
| CCOP(=S)(OCC)SCSc1cc(Cl)ccc1Cl | – | -5.07% (inactive) |
| Nc1c(Br)cc([N+](=O)[O-])cc1[N+](=O)[O-] | – | -12.2% (inactive) |
| COC[C@@H](NC(C)=O)C(=O)NCc1ccccc1 | – | 3.36% [at 42.5 µM] (inactive) |
| COc1cc(OC)nc(NC(=O)NS(=O)(=O)c2ncccc2C(=O)N(C)C)n1 | – | 5.8% (inactive) |
| OCC(Br)CBr (configuration not stated) | – | -5.69% (inactive) |
| c1ccc(C2CO2)cc1 (configuration not stated) | inactive | – |
| CCN(C)N=O | – | 2.31% (inactive) |
| C=CC(=O)OCCO | inactive | – |
| CCOP(OCC)OCC | inactive | – |
| CC(=O)C1CCOC1=O (configuration not stated) | inactive | – |
| C#CCOC(=O)/C=C(C)/C=C/CC(C)CCCC(C)C (configuration not stated) | – | 3.44% (inactive) |
| CCN(CC)C1CCCCC1 | – | 3.87% (inactive) |

| SMILES | Potency | activity change, negative = cytotoxicity |
| --- | --- | --- |
| CCCCC(CC)COC(=O)c1ccc(C(=O)OCC(CC)CCCC)c(C(=O)OCC(CC)CCCC)c1 (configuration not stated) | inactive | – |
| O=C(CCl)CCl | 50.3 µM (active) and 54.5 µM (active) | – |
| CCCCN=C=O | – | 2.48% (inactive) |
| COc1nc(NC(C)C)nc(NC(C)C)n1 | inactive | – |
| CCOc1cc(C=O)ccc1O | inactive | – |
| Cl/C=C\CCl | – | -4.18% (inactive) |
| C=CC(=O)NC(C)(C)CC(C)=O | – | 4.72% (inactive) |
| Cc1ccc(N)cc1C | – | -2.9% (inactive) |
| CC(C)(Cl)Cl | inactive | – |
| CCOS(C)(=O)=O | – | 2.74% (inactive) |
| O=C([O-])c1ccccn1.O=C([O-])c1ccccn1.O=C([O-])c1ccccn1.[Cr+3] | – | 4.74% (inactive) |
| BrCCc1ccccc1 | – | -0.197% (inactive) |
| COCC(=O)N(c1c(C)cccc1C)[C@H](C)C(=O)OC | – | 0.319% (inactive) |
| CN(C)C(=O)C(c1ccccc1)c1ccccc1 | inactive | – |
| CN(CCCC(=O)c1cccnc1)N=O | – | -2.09% (inactive) |
| COC(=O)[C@@H](N)CCCN/C(N)=N/[N+](=O)[O-] | – | -1.38% [at 42.5 µM] (inactive) |
| CC[N+](=O)[O-] | inactive | – |
| CCCCCCC1CCOC1=O (configuration not stated) | – | 2.95% (inactive) |
| O=[N+]([O-])c1ccccc1O | inactive | – |

system: not listed separately; assay: Nuclear factor erythroid 2-related factor 2/antioxidant responsive element (Nrf2/ARE) small molecule agonists: luciferase reporter gene qHTS assay in human keratinocytes (AID 1919969); details: KeratinoSens HaCaT ARE-luciferase, luminescence, 24 h; series mostly up to 92.4 µM; activity, positive = activation: at the top concentration; note: nearly all actives have a fitted effect of over 35% in size; note: potency is the fitted concentration of half-maximal effect

| SMILES | activity, positive = activation | Potency |
| --- | --- | --- |
| ClC(Cl)=C(c1ccc(Cl)cc1)c1ccc(Cl)cc1 | -39.3% (inactive) | – |
| ClCCN1CCOCC1 | 7.19% (inactive) | – |
| C1CCC2CCCCC2C1 (configuration not stated) | 2.42% (inactive) | – |
| CC12CC1(C)C(=O)N(c1cc(Cl)cc(Cl)c1)C2=O (configuration not stated) | – | inactive |
| ClCc1cccnc1 | – | inactive |
| CNC(=O)O/N=C/C(C)(C)S(C)=O (configuration not stated) | – | inactive |
| CN(C)C(=O)Nc1ccc(Cl)cc1 | 2.28% (inactive) | – |
| Cc1ccccc1CCl | -2.69% (inactive) | – |
| CCOP(=S)(OCC)SCSc1cc(Cl)ccc1Cl | 12.5% (inactive) | – |
| Nc1c(Br)cc([N+](=O)[O-])cc1[N+](=O)[O-] | 6.74% (inactive) | – |
| COC[C@@H](NC(C)=O)C(=O)NCc1ccccc1 | -6.39% [at 42.5 µM] (inactive) | – |
| COc1cc(OC)nc(NC(=O)NS(=O)(=O)c2ncccc2C(=O)N(C)C)n1 | 3.56% (inactive) | – |
| OCC(Br)CBr (configuration not stated) | -3.57% (inactive) | – |
| c1ccc(C2CO2)cc1 (configuration not stated) | – | inactive |
| CCN(C)N=O | 4.19% (inactive) | – |
| C=CC(=O)OCCO | 17.9% (inactive) | – |
| CCOP(OCC)OCC | – | inactive |
| CC(=O)C1CCOC1=O (configuration not stated) | – | inactive |
| C#CCOC(=O)/C=C(C)/C=C/CC(C)CCCC(C)C (configuration not stated) | -0.257% (inactive) | – |
| CCN(CC)C1CCCCC1 | -2.73% (inactive) | – |

| SMILES | activity, positive = activation | Potency |
| --- | --- | --- |
| CCCCC(CC)COC(=O)c1ccc(C(=O)OCC(CC)CCCC)c(C(=O)OCC(CC)CCCC)c1 (configuration not stated) | – | inactive |
| O=C(CCl)CCl | – | 28.3 µM (active) and 27.3 µM (active) |
| CCCCN=C=O | 6.19% (inactive) | – |
| COc1nc(NC(C)C)nc(NC(C)C)n1 | – | inactive |
| CCOc1cc(C=O)ccc1O | – | inactive |
| Cl/C=C\CCl | -1.33% (inactive) | – |
| C=CC(=O)NC(C)(C)CC(C)=O | -6.31% (inactive) | – |
| Cc1ccc(N)cc1C | – | 9.77 µM (active) |
| CC(C)(Cl)Cl | – | inactive |
| CCOS(C)(=O)=O | -6.54% (inactive) | – |
| O=C([O-])c1ccccn1.O=C([O-])c1ccccn1.O=C([O-])c1ccccn1.[Cr+3] | -8.34% (inactive) | – |
| BrCCc1ccccc1 | 10.2% (inactive) | – |
| COCC(=O)N(c1c(C)cccc1C)[C@H](C)C(=O)OC | -1.1% (inactive) | – |
| CN(C)C(=O)C(c1ccccc1)c1ccccc1 | – | inactive |
| CN(CCCC(=O)c1cccnc1)N=O | -5.8% (inactive) | – |
| COC(=O)[C@@H](N)CCCN/C(N)=N/[N+](=O)[O-] | -5.35% [at 42.5 µM] (inactive) | – |
| CC[N+](=O)[O-] | – | inactive |
| CCCCCCC1CCOC1=O (configuration not stated) | 5.96% (inactive) | – |
| O=[N+]([O-])c1ccccc1O | – | inactive |

target: Gonadotropin-releasing hormone receptor (Homo sapiens) (UniProt P30968); assay: Human gonadotropin-releasing hormone receptor (GnRHR) small molecule agonists, calcium flux assay in GnRHR-HEK293 cells (AID 1920063); details: calcium flux fluorescence, agonist mode; series mostly up to 57.6 µM; activity change: at the top concentration; note: nearly all actives have a fitted effect of over 35% in size
In short: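 Agonist mode: compounds at 15 concentrations, in triplicate, went onto calcium dye-loaded GnRHR-HEK293 cells. Intracellular calcium was then followed as 480/540 nm fluorescence at 1 s intervals over 3 min.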

Sequence of Gonadotropin-releasing hormone receptor (Homo sapiens) (P30968 whole entry, looked up): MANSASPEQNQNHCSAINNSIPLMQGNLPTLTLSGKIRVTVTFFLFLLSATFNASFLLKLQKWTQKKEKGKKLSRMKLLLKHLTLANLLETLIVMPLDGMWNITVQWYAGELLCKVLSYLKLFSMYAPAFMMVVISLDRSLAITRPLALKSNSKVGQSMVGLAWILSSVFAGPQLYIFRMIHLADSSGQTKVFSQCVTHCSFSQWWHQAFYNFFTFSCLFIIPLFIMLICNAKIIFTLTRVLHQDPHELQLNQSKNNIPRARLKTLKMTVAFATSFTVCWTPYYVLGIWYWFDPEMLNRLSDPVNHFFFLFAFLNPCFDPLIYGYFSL

| SMILES | Potency | activity change |
| --- | --- | --- |
| ClC(Cl)=C(c1ccc(Cl)cc1)c1ccc(Cl)cc1 | inactive | – |
| ClCCN1CCOCC1 | – | -0.827% (inactive) |
| C1CCC2CCCCC2C1 (configuration not stated) | – | -0.181% (inactive) |
| CC12CC1(C)C(=O)N(c1cc(Cl)cc(Cl)c1)C2=O (configuration not stated) | inactive | – |
| ClCc1cccnc1 | inactive | – |
| CNC(=O)O/N=C/C(C)(C)S(C)=O (configuration not stated) | inactive | – |
| CN(C)C(=O)Nc1ccc(Cl)cc1 | inactive | – |
| Cc1ccccc1CCl | – | 1.1% (inactive) |
| CCOP(=S)(OCC)SCSc1cc(Cl)ccc1Cl | – | -0.469% (inactive) |
| Nc1c(Br)cc([N+](=O)[O-])cc1[N+](=O)[O-] | – | -1.79% (inactive) |
| COC[C@@H](NC(C)=O)C(=O)NCc1ccccc1 | – | -0.038% [at 26.4 µM, hits give high values] (inactive) |
| COc1cc(OC)nc(NC(=O)NS(=O)(=O)c2ncccc2C(=O)N(C)C)n1 | – | 0.169% (inactive) |
| OCC(Br)CBr (configuration not stated) | – | -0.736% (inactive) |
| c1ccc(C2CO2)cc1 (configuration not stated) | inactive | – |
| CCN(C)N=O | – | 1.63% (inactive) |
| C=CC(=O)OCCO | inactive | – |
| CCOP(OCC)OCC | inactive | – |
| CC(=O)C1CCOC1=O (configuration not stated) | inactive | – |
| C#CCOC(=O)/C=C(C)/C=C/CC(C)CCCC(C)C (configuration not stated) | – | 0.725% (inactive) |
| CCN(CC)C1CCCCC1 | – | -0.0007% (inactive) |

| SMILES | Potency | activity change |
| --- | --- | --- |
| CCCCC(CC)COC(=O)c1ccc(C(=O)OCC(CC)CCCC)c(C(=O)OCC(CC)CCCC)c1 (configuration not stated) | inactive | – |
| O=C(CCl)CCl | inactive | – |
| CCCCN=C=O | – | -0.553% (inactive) |
| COc1nc(NC(C)C)nc(NC(C)C)n1 | inactive | – |
| CCOc1cc(C=O)ccc1O | – | 0.229% (inactive) |
| Cl/C=C\CCl | – | -0.788% (inactive) |
| C=CC(=O)NC(C)(C)CC(C)=O | – | -0.574% (inactive) |
| Cc1ccc(N)cc1C | – | 1.22% (inactive) |
| CC(C)(Cl)Cl | inactive | – |
| CCOS(C)(=O)=O | – | 0.334% (inactive) |
| O=C([O-])c1ccccn1.O=C([O-])c1ccccn1.O=C([O-])c1ccccn1.[Cr+3] | – | -0.239% (inactive) |
| BrCCc1ccccc1 | – | -1.03% (inactive) |
| COCC(=O)N(c1c(C)cccc1C)[C@H](C)C(=O)OC | – | 0.467% (inactive) |
| CN(C)C(=O)C(c1ccccc1)c1ccccc1 | inactive | – |
| CN(CCCC(=O)c1cccnc1)N=O | – | -0.0976% (inactive) |
| COC(=O)[C@@H](N)CCCN/C(N)=N/[N+](=O)[O-] | – | -1.29% [at 26.4 µM, hits give high values] (inactive) |
| CC[N+](=O)[O-] | inactive | – |
| CCCCCCC1CCOC1=O (configuration not stated) | – | -0.751% (inactive) |
| O=[N+]([O-])c1ccccc1O | inactive | – |
